Experimental findings from the supplement of paper PMC6555819 are described below.

Common to all, as to assay: PBM binding z-score (relative to random genomic background probes); higher = stronger binding; sequences stand for … in GC…GCGATTGACAGCGTAGAATGAAGG
The test system of assay [1] is FXR:RXRa (NR concentration 270 nM, RXRa partner concentration 90 nM). Put shortly:
(§1)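 Binding buffer was PBS pH 7.4 with 2% milk, 0.02% Triton X-100, 1 mM DTT, 0.2 mg/mL BSA and 0.4 mg/ml salmon testes DNA. In it, ligand-free nuclear receptor dimers were incubated 1 h on custom Agilent 4×180K protein-binding microarrays carrying double-stranded probes. Antibodies against each partner (one per run) detected binding, and z-scores were calculated against random background probes after regression normalization of scanned fluorescence.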

Assay [2] deals with LXRa:RXRa (NR concentration 270 nM, RXRa partner concentration 90 nM). A digest of the protocol:
as §1

Assay [3] has as its system LXRa homodimer (NR concentration 270 nM). A digest of the protocol:
as §1

The test system of assay [4] is LXRb:RXRa (NR concentration 270 nM, RXRa partner concentration 90 nM). Put shortly: as §1
Assay [5] deals with LXRb homodimer (NR concentration 270 nM). A digest of the protocol:
as §1

The test system of assay [6] is PPARa:RXRa (NR concentration 270 nM, RXRa partner concentration 90 nM). Put shortly: as §1
Assay [7] deals with PPARg:RXRa (NR concentration 180 nM, RXRa partner concentration 90 nM). Put shortly:
as §1

For assay [8], the system named is PPARg:RXRa 270nM:90nM, anti-RXR (NR concentration 270 nM, RXRa partner concentration 90 nM). Put shortly:
as §1

For assay [9], the system named is PPARg:RXRa 30nM:10nM, anti-RXR (NR concentration 30 nM, RXRa partner concentration 10 nM). Put shortly: as §1
Assay [10] relates to PPARg:RXRa 90nM:30nM, anti-RXR (NR concentration 90 nM, RXRa partner concentration 30 nM). A digest of the protocol:
as §1

For assay [11], the system named is PPARg:RXRa DBDmut IVT, anti-RXR (DBD mutation: RXRa K156A/R161A, NR concentration 270 nM, RXRa partner concentration 90 nM). Put shortly:
as §1

Assay [12] has as its system PPARg:RXRa IVT, anti-PPARg (NR concentration 270 nM, RXRa partner concentration 90 nM). Put shortly:
as §1

Assay [13] deals with PPARg DBDmut:RXRa IVT, anti-PPARg (DBD mutation: PPARg1 K132A/R137A, NR concentration 270 nM, RXRa partner concentration 90 nM). Put shortly:
as §1

Assay [14] has as its system PPARg DBDmut IVT, anti-PPARg (DBD mutation: PPARg1 K132A/R137A, NR concentration 270 nM). Put shortly: as §1
The test system of assay [15] is PPARg homodimer (NR concentration 180 nM). A digest of the protocol: as §1
Assay [16] concerns PXR:RXRa (NR concentration 270 nM, RXRa partner concentration 90 nM). A digest of the protocol:
as §1

Assay [17] deals with PXR homodimer (NR concentration 270 nM). A digest of the protocol:
as §1

In assay [18] the test system is RARa:RXR (NR concentration 270 nM, RXRa partner concentration 90 nM). A digest of the protocol: as §1
Assay [19] relates to RARa homodimer (NR concentration 270 nM). A digest of the protocol:
as §1

The test system of assay [20] is RARb:RXRa (NR concentration 270 nM, RXRa partner concentration 90 nM). A digest of the protocol: as §1

For the sequence CGTCCAAGGTCATCAGGTCAGTGAAAGCGACGTG, the PBM binding z-score in assay [1] was 7.31; in assay [2] it was 5.49; in assay [3] it was 1.85; in assay [4] it was 4.14; in assay [5], 0.684; in assay [6] it was 5.83. For the same sequence, the PBM binding z-score in [7] is 6.35; in assay [8] it was 6.07; in [9], 2.32; in [10], 4.84; in [11], 3.92; in assay [12], 4.54. Also, the PBM binding z-score in assay [13] is 1.13; in assay [14], -0.42; in [15], 3.58; in assay [16], 4.88; in assay [17] it was 1.66; in [18] it was 5.46. In addition, the PBM binding z-score in [19] turned out to be 1.46; in assay [20] it was 5.43.

In the case of CCTACTGGGCCAAAGGTTATTGATTCCAATGCTC, the PBM binding z-score in assay [1] is 0.648; in [2] it was 1.32; in [3], 0.345; in [4], 1.76; in [5], -0.363; in assay [6], 5.33. The PBM binding z-score in assay [7] was 10.4; in [8], 9.22; in assay [9], 8.72; in assay [10], 10.5; in assay [11] it was 5.27; in [12], 5.88. Also, the PBM binding z-score in [13] is 0.256; in [14], -0.287; in assay [15], 0.925; in [16] it was 1.39; in assay [17] it was 0.0532; in [18], 2.34. Moreover, the PBM binding z-score in [19] was -0.256; in assay [20], 1.53.

For the sequence TAGGCTAGGTCATTGGGCCAGTATAGTACGCATC, the PBM binding z-score came to 4 in assay [1]; 2.77 in assay [2]; 0.321 in assay [3]; 1.87 in assay [4]; 0.37 in assay [5]; 3.73 in assay [6]. Moreover, the PBM binding z-score came to 3.73 in assay [7]; 3.76 in [8]; 0.966 in assay [9]; 2.24 in [10]; 2.74 in assay [11]; 3.99 in assay [12]. Moreover, the PBM binding z-score in [13] was 0.305; in [14], 0.421; in assay [15] it was 1.41; in assay [16] it was 1.32; in [17], -0.0794; in [18], 1.9. Moreover, the PBM binding z-score in [19] was 0.178; in assay [20], 3.79.

As to TCGAGTAGGTTAGGGGCATTGAGAATGGCGTCGA, the PBM binding z-score in assay [1] was 0.089; in assay [2], 0.155; in [3], -0.182; in assay [4], 0.843; in assay [5], -0.13; in [6] it was 1.18. Further, the PBM binding z-score amounted to 0.706 in assay [7]; 1.97 in assay [8]; 1.38 in assay [9]; 1.51 in [10]; 1.85 in assay [11]; 1.45 in assay [12]. The PBM binding z-score in assay [13] was -1.19; in [14] it was -0.696; in [15] it was 1.3; in assay [16], 0.449; in assay [17], 0.233; in [18], 0.211. Besides, the PBM binding z-score in assay [19] is -0.562; in assay [20], 1.03.

For the sequence CTCGAAAGATCGTGCTCAGGTGAGTATACCAAAC, the PBM binding z-score was -0.102 in [1]; -0.388 in assay [2]; -0.396 in assay [3]; -0.276 in [4]; -0.402 in assay [5]; -0.384 in [6]. The PBM binding z-score in assay [7] was -0.161; in assay [8], -0.399; in assay [9] it was -0.236; in assay [10], -0.424; in assay [11], -0.285; in [12], -0.0174. Also, the PBM binding z-score in [13] was -0.0381; in assay [14] it was 0.428; in [15], 0.0271; in assay [16], -0.467; in assay [17], -0.289; in assay [18] it was -0.00355. Also, the PBM binding z-score in assay [19] is -0.239; in [20] it was -0.0571.

In the case of CCTGCTAGGTTAATGGTCAGCTAAAGCAGCTCGC, the PBM binding z-score in [1] is -0.16; in assay [2], 0.22; in assay [3], -0.415; in assay [4], 0.0198; in [5] it was -0.231; in assay [6], 0.798. The PBM binding z-score in [7] was 1.47; in assay [8], 3.16; in assay [9] it was 0.835; in assay [10], 2.53; in assay [11], 2.01; in [12], 1.36. Besides, the PBM binding z-score is -0.242 in assay [13]; -0.61 in assay [14]; 0.222 in assay [15]; -0.336 in assay [16]; -0.337 in assay [17]; 0.0339 in assay [18]. The PBM binding z-score in assay [19] was -0.547; in assay [20], 1.26.

On to TTACCAAGGTGAAATGTCGTTGATGCACGCCTTG, for which the PBM binding z-score is 0.891 in assay [1]; 0.622 in [2]; -0.432 in assay [3]; 0.388 in [4]; -0.436 in [5]; 2.35 in assay [6]. Moreover, the PBM binding z-score in assay [7] came to 2.41; in assay [8] it was 3.4; in assay [9], 1.94; in assay [10], 3.36; in assay [11], 2.04; in assay [12], 2.84. Further, the PBM binding z-score was 0.312 in assay [13]; 0.465 in [14]; 0.892 in assay [15]; 0.271 in assay [16]; -0.455 in assay [17]; 0.706 in [18]. Further, the PBM binding z-score in [19] is -0.394; in assay [20] it was 1.44.
